Results from PubChem BioAssay (NCI).
About 83,000 compounds went through this panel and 20% of them were active in at least one assay; those are over-represented in the sample as a whole.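 96-well plates, one dose, 48 hours. Percent growth reported; active if below 10.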 Calls of active or inactive are those of the source.

Legend:
Experiment in all cases: NCI-60 one-dose screen, 48 h (100 = growth as untreated, 0 = no growth, -100 = all killed)
Conditions in all cases: 10 µM unless noted
HCT-15 colon = test system: HCT-15 colon
HT29 colon = test system: HT29 colon
SNB-75 CNS = test system: SNB-75 CNS
SNB-19 CNS = test system: SNB-19 CNS
U251 CNS = test system: U251 CNS
PC-3 prostate = test system: PC-3 prostate
SK-MEL-5 melanoma = test system: SK-MEL-5 melanoma
UACC-62 melanoma = test system: UACC-62 melanoma
LOX IMVI melanoma = test system: LOX IMVI melanoma
SK-MEL-28 melanoma = test system: SK-MEL-28 melanoma
SK-MEL-2 melanoma = test system: SK-MEL-2 melanoma
EKVX NSCLC = test system: EKVX NSCLC
SN12C renal = test system: SN12C renal
UO-31 renal = test system: UO-31 renal
TK-10 renal = test system: TK-10 renal
ACHN renal = test system: ACHN renal
CAKI-1 renal = test system: CAKI-1 renal
A498 renal = test system: A498 renal
CCRF-CEM leukemia = test system: CCRF-CEM leukemia
MOLT-4 leukemia = test system: MOLT-4 leukemia

Measured: growth

COc1cc(NCC(O)CN(CC(C)C)CC(C)C)c2ncccc2c1 (stereo not given)
inactive: HCT-15 colon 80.1% | HT29 colon 77.9% | SNB-75 CNS 82.8% | SNB-19 CNS 90.1% | U251 CNS 80.7% | PC-3 prostate 58.6% | SK-MEL-5 melanoma 86.1% | UACC-62 melanoma 76.9% | LOX IMVI melanoma 83.6% | SK-MEL-28 melanoma 75.3% | SK-MEL-2 melanoma 100% | EKVX NSCLC 93.2% | SN12C renal 84.6% | UO-31 renal 88.6% | TK-10 renal 113% | ACHN renal 87.6% | CAKI-1 renal 99.2% | A498 renal 70% | CCRF-CEM leukemia 57.8% | MOLT-4 leukemia 74.9%

O=[N+]([O-])c1ccc(N=Nc2c(NNc3ccc([N+](=O)[O-])cn3)cc(S(=O)(=O)O)c3ccccc23)nc1
inactive: HCT-15 colon 68.7% | HT29 colon 40.8% | SNB-75 CNS 91.9% | SNB-19 CNS 95.6% | U251 CNS 68.7% | PC-3 prostate 67.7% | SK-MEL-5 melanoma 92% | UACC-62 melanoma 86.4% | LOX IMVI melanoma 57.9% | SK-MEL-28 melanoma 104% | SK-MEL-2 melanoma 108% | EKVX NSCLC 91.1% | SN12C renal 81.5% | UO-31 renal 52.1% | TK-10 renal 88.4% | ACHN renal 57.4% | CAKI-1 renal 64.1% | A498 renal 77.2% | CCRF-CEM leukemia 65.1% | MOLT-4 leukemia 70.9%

c1ccc(-c2ccc(-c3ccccc3)[nH]2)cc1
inactive: HCT-15 colon 94.8% | HT29 colon 101% | SNB-75 CNS 87.9% | SNB-19 CNS 104% | U251 CNS 105% | PC-3 prostate 99.8% | SK-MEL-5 melanoma 99% | UACC-62 melanoma 87.2% | LOX IMVI melanoma 103% | SK-MEL-28 melanoma 107% | SK-MEL-2 melanoma 98.7% | EKVX NSCLC 75.6% | SN12C renal 95.5% | UO-31 renal 87% | TK-10 renal 138% | ACHN renal 100% | CAKI-1 renal 83.6% | A498 renal 63.7% | CCRF-CEM leukemia 90.9% | MOLT-4 leukemia 80.3%

N=c1nc(N2CCCCC2)cc(N)n1O
inactive: HCT-15 colon 97% | HT29 colon 107% | SNB-75 CNS 93.5% | SNB-19 CNS 99.8% | U251 CNS 101% | PC-3 prostate 103% | SK-MEL-5 melanoma 94.8% | UACC-62 melanoma 104% | LOX IMVI melanoma 110% | SK-MEL-28 melanoma 111% | SK-MEL-2 melanoma 118% | EKVX NSCLC 108% | SN12C renal 98.8% | UO-31 renal 104% | TK-10 renal 112% | ACHN renal 97.5% | CAKI-1 renal 101% | A498 renal 117% | CCRF-CEM leukemia 112% | MOLT-4 leukemia 93%

C=C1C(=O)O[C@H]2[C@H]1CC/C(COC(=O)N[C@@H](Cc1c[nH]c3ccccc13)C(=O)OC)=C\CC[C@@]1(C)O[C@@H]21
inactive: SNB-75 CNS 68.7% | SNB-19 CNS 66.8% | U251 CNS 25.3% | PC-3 prostate 33.3% | SK-MEL-5 melanoma 21.8% | UACC-62 melanoma 27.8% | SK-MEL-2 melanoma 41.3% | EKVX NSCLC 55.4% | SN12C renal 33.4% | UO-31 renal 41.3% | CAKI-1 renal 29.7% | A498 renal 91.9%
active: HCT-15 colon -12.1% | HT29 colon -29.5% | LOX IMVI melanoma -38.5% | SK-MEL-28 melanoma 6.71% | TK-10 renal -23.2% | ACHN renal 7.04% | CCRF-CEM leukemia -12.3% | MOLT-4 leukemia -13.2%

O=C(NCCN1CCCCC1)n1cc(-c2ccncc2)c(-c2ccc(Cl)c(O)c2)n1
inactive: HCT-15 colon 86.6% | HT29 colon 95.5% | SNB-75 CNS 78.9% | SNB-19 CNS 101% | U251 CNS 98.5% | PC-3 prostate 84.6% | SK-MEL-5 melanoma 73.2% | UACC-62 melanoma 37.9% | LOX IMVI melanoma 64.7% | SK-MEL-28 melanoma 37.5% | SK-MEL-2 melanoma 60.8% | EKVX NSCLC 114% | SN12C renal 81.6% | UO-31 renal 55.4% | TK-10 renal 79.4% | ACHN renal 57.4% | CAKI-1 renal 109% | A498 renal 114% | CCRF-CEM leukemia 87% | MOLT-4 leukemia 88.2%

COc1cc(C2CC(c3ccc(Cl)cc3)=NN2C(C)=O)ccc1Oc1ccnc2cc(Cl)ccc12 (stereo not given)
inactive: HCT-15 colon 91.9% | HT29 colon 28.2% | SNB-75 CNS 33.2% | SNB-19 CNS 70.7% | U251 CNS 43.8% | PC-3 prostate 58.3% | SK-MEL-5 melanoma 67.8% | UACC-62 melanoma 60.5% | LOX IMVI melanoma 37.9% | SK-MEL-28 melanoma 55.1% | SK-MEL-2 melanoma 67.2% | EKVX NSCLC 51.9% | SN12C renal 70.9% | UO-31 renal 57.5% | TK-10 renal 37.4% | ACHN renal 18.8% | CAKI-1 renal 26.1% | A498 renal 69% | CCRF-CEM leukemia 87.1% | MOLT-4 leukemia 97.4%

O=C1/C=C/[C@@H](O)[C@@H]2C[C@@H](O)C[C@H]2/C=C/CCC[C@H]([C@@H](O)CO)O1
inactive: HCT-15 colon 95.3% | HT29 colon 80.2% | SNB-75 CNS 84% | SNB-19 CNS 66.5% | U251 CNS 69.1% | PC-3 prostate 88.7% | UACC-62 melanoma 62.5% | LOX IMVI melanoma 38.7% | SK-MEL-28 melanoma 38.8% | SK-MEL-2 melanoma 98.4% | EKVX NSCLC 96.6% | SN12C renal 102% | UO-31 renal 68.3% | TK-10 renal 121% | ACHN renal 109% | CAKI-1 renal 97.6% | A498 renal 64% | CCRF-CEM leukemia 101% | MOLT-4 leukemia 103%
active: SK-MEL-5 melanoma 4.48%

CCn1c(Cc2ccccc2Nc2c(Cl)cccc2Cl)nnc1SCC(=O)Nc1cccc(OC)c1
inactive: HCT-15 colon 78.9% | HT29 colon 68.6% | SNB-75 CNS 86.2% | SNB-19 CNS 79.4% | U251 CNS 86.1% | PC-3 prostate 56.1% | SK-MEL-5 melanoma 91.6% | UACC-62 melanoma 33.6% | LOX IMVI melanoma 79.9% | SK-MEL-28 melanoma 96.4% | SK-MEL-2 melanoma 91.5% | EKVX NSCLC 77.7% | SN12C renal 66.6% | UO-31 renal 68.6% | TK-10 renal 82.8% | ACHN renal 88.7% | CAKI-1 renal 84.6% | A498 renal 40.9% | CCRF-CEM leukemia 73.1% | MOLT-4 leukemia 54.3%

c1ccc2oc(-c3cnc4nonc4n3)cc2c1
inactive: HCT-15 colon 107% | HT29 colon 96.3% | SNB-75 CNS 76.6% | SNB-19 CNS 88.8% | U251 CNS 103% | PC-3 prostate 92.7% | SK-MEL-5 melanoma 98.4% | UACC-62 melanoma 79.6% | LOX IMVI melanoma 94.6% | SK-MEL-28 melanoma 120% | SK-MEL-2 melanoma 95% | EKVX NSCLC 71.2% | SN12C renal 93% | UO-31 renal 63.1% | TK-10 renal 132% | ACHN renal 82.3% | CAKI-1 renal 86.8% | A498 renal 103% | CCRF-CEM leukemia 95.8% | MOLT-4 leukemia 97.2%

Clc1cc(Cl)cc(-c2cnc3nonc3n2)c1
inactive: HCT-15 colon 64.4% | HT29 colon 92.8% | SNB-75 CNS 99% | SNB-19 CNS 93.4% | U251 CNS 106% | PC-3 prostate 90.9% | SK-MEL-5 melanoma 107% | UACC-62 melanoma 83.1% | LOX IMVI melanoma 95% | SK-MEL-28 melanoma 91.5% | SK-MEL-2 melanoma 98.5% | EKVX NSCLC 102% | SN12C renal 99.4% | UO-31 renal 62.3% | TK-10 renal 79.9% | ACHN renal 72.6% | CAKI-1 renal 93.5% | A498 renal 100% | CCRF-CEM leukemia 50.5% | MOLT-4 leukemia 92.9%

O=C(NO)c1ccc(CNc2cccc3nc(C4CC4)n(-c4ccccc4)c(=O)c23)cc1
active: HCT-15 colon 7.98% | U251 CNS -7.99% | PC-3 prostate -47% | SK-MEL-5 melanoma 2.95% | UACC-62 melanoma -22.2% | LOX IMVI melanoma -34.9% | SK-MEL-28 melanoma 9.83% | UO-31 renal 3.57% | ACHN renal 3.75% | CAKI-1 renal 7.51% | CCRF-CEM leukemia -13.3% | MOLT-4 leukemia -21.7%
inactive: HT29 colon 24.8% | SNB-75 CNS 33% | SNB-19 CNS 25.9% | SK-MEL-2 melanoma 53.7% | EKVX NSCLC 42.2% | SN12C renal 15.5% | TK-10 renal 13.6% | A498 renal 13.7%

CN(C)c1ccc(/C=C\c2cccc[n+]2C)cc1
inactive: HCT-15 colon 104% | HT29 colon 34.4% | SNB-75 CNS 70.1% | SNB-19 CNS 31.8% | U251 CNS 33% | PC-3 prostate 11% | SK-MEL-5 melanoma 24.2% | UACC-62 melanoma 81.3% | LOX IMVI melanoma 50% | SK-MEL-28 melanoma 56.6% | SK-MEL-2 melanoma 75.6% | EKVX NSCLC 23% | SN12C renal 52.2% | UO-31 renal 59.5% | TK-10 renal 67.2% | ACHN renal 77.3% | CAKI-1 renal 42.1% | A498 renal 13.4% | CCRF-CEM leukemia 49.6% | MOLT-4 leukemia 74.4%

c1csc(-c2cnc3nonc3n2)c1
inactive: HCT-15 colon 89.7% | HT29 colon 91.2% | SNB-75 CNS 79.8% | SNB-19 CNS 81.6% | U251 CNS 88% | PC-3 prostate 66.3% | SK-MEL-5 melanoma 87.9% | UACC-62 melanoma 79.3% | LOX IMVI melanoma 62.6% | SK-MEL-28 melanoma 104% | SK-MEL-2 melanoma 105% | EKVX NSCLC 101% | SN12C renal 86.7% | UO-31 renal 66.5% | TK-10 renal 128% | ACHN renal 85.7% | CAKI-1 renal 90.3% | A498 renal 88.1% | CCRF-CEM leukemia 79.7% | MOLT-4 leukemia 78.9%

CNC(=O)OC1C(O[C@H]2C[C@H]3[C@@H]4CC=C5C[C@@H](O)CC[C@]5(C)[C@H]4CC[C@]3(C)[C@H]2[C@H](C)C(=O)CCC(C)C)OCC(O)C1OC1OCC(O)C(O)C1OC(=O)c1ccc(OC)cc1 (stereo not given in full)
active: HCT-15 colon 0.802% | U251 CNS 1.48% | PC-3 prostate -21.8% | SK-MEL-5 melanoma -27.9% | UACC-62 melanoma -27.6% | LOX IMVI melanoma -31.3% | SK-MEL-28 melanoma -53.3% | SK-MEL-2 melanoma -33.6% | UO-31 renal -18.8% | CAKI-1 renal 0.834% | A498 renal -60.3% | CCRF-CEM leukemia -13.7% | MOLT-4 leukemia -40.2%
inactive: HT29 colon 14.7% | SNB-75 CNS 18.4% | SNB-19 CNS 23.2% | EKVX NSCLC 30.1% | SN12C renal 59.9% | TK-10 renal 14% | ACHN renal 39.2%
